# ± gives the standard deviation of the averaged measurements. Over roughly 33,000 sequences, “E-score (rank enrichment, -0.5 to 0.5)” has its median near -0.0075; the highest 2% begin near 0.23. Only a selection was taken, and the highest values are over-represented in it overall.
# Tested on: WT Max(13-93) synthetic (M65Nle)
# Experiment: PBM 8-mer E-score (E-score (rank enrichment, -0.5 to 0.5)); higher = stronger preferential binding
# Method: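 Protein binding microarray (universal PBM chip covering all 10-mers in fixed probe flanks) with chemically synthesized human Max(13-93) bHLH-LZ analogs (not full-length Max) bearing noncanonical residues (hArg, Tha, Aib, Nle at 65) and aromatic Cys staples. Read-out per 8-mer (and its reverse complement): E-score (rank-based enrichment, -0.5 to 0.5) and Z-score of median probe intensity.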
row,Sequence,PBM 8-mer E-score
1,AGGACGGC,-0.0864 ± 0.17
2,ACTATTAA,0.133 ± 0.0048
3,GGATGATA,-0.00911 ± 0.064
4,AAGTGATC,0.00227 ± 0.17
5,AAAATCCA,0.26 ± 0.06
6,ACGTGAGT,0.327 ± 0.035
7,AGGCCTGG,-0.294 ± 0.061
8,AACATGTG,0.412 ± 0.017
9,CTATATAA,0.0196 ± 0.063
10,AGACACCC,-0.159 ± 0.022
11,AAAGAATA,0.241 ± 0.039
12,ACAAAATA,0.209 ± 0.054
13,CATGTGTA,0.357 ± 0.029
14,CAAGTGGG,0.0824 ± 0.037
15,TATCATGA,0.272 ± 0.0036
16,AAACGCAG,-0.069 ± 0.017
17,ACAACGTA,0.024 ± 0.002
18,ACATGTAC,0.29 ± 0.009
19,ACTGCATG,0.0467 ± 0.031
20,CATGTGCC,0.327 ± 0.011
21,CCGCAATC,-0.0997 ± 0.03
22,AGTGGCAC,0.0667 ± 0.064
23,ATGACACG,0.298 ± 0.039
24,ATGTGGAG,0.1647 ± 0.0014
25,GCCGATAA,0.032 ± 0.051

row,Sequence,PBM 8-mer E-score
1,AACAGGTC,-0.0763 ± 0.049
2,CATGTTTC,0.192 ± 0.017
3,TCAGATCA,-0.0835 ± 0.073
4,ACTAAAAT,0.073 ± 0.087
5,AAACTACC,0.0484 ± 0.067
6,CCGGCAAC,-0.301 ± 0.024
7,CACCGCGA,-0.226 ± 0.025
8,GCCCTGAC,0.0594 ± 0.023
9,CACATGGA,0.37 ± 0.02
10,AAAATGAT,0.249 ± 0.13
11,ATAATTAG,0.237 ± 0.16
12,GTATATTA,0.226 ± 0.027
13,ATAGCCTG,-0.155 ± 0.11
14,AATACCAG,-0.0097 ± 0.088
15,CATGTTGC,0.12965 ± 2.8e-05
16,ATCACACA,0.266 ± 0.071
17,GACCTTAC,-0.127 ± 0.056
18,CCAACCCC,-0.0495 ± 0.05
19,CAAGCACC,-0.0769 ± 0.043
20,CACCTGGC,0.0136 ± 0.041
21,AAACGTGG,0.206 ± 0.021
22,ATCATGTC,0.186 ± 0.057
23,ATAATTTA,0.228 ± 0.014
24,ACGCGTAA,0.105 ± 0.048
25,GGGCATGA,-0.0171 ± 0.012

row,Sequence,PBM 8-mer E-score
1,ATGTTATC,0.0836 ± 0.016
2,CCATGCGA,0.087 ± 0.11
3,AATCCGAT,-0.0748 ± 0.11
4,AGATAATA,0.131 ± 0.045
5,CATTATTC,0.137 ± 0.063
6,TCAAAGGA,0.0761 ± 0.07
7,GAATCACA,-0.023 ± 0.11
8,AACAATGC,0.161 ± 0.14
9,TACGTGGA,0.109 ± 0.08
10,CATACAAC,0.162 ± 0.012
11,AATGAACG,0.163 ± 0.04
12,AATTACAT,0.135 ± 0.0071
13,CACTTCTC,0.0461 ± 0.0024
14,ACCCGAAC,-0.0582 ± 0.096
15,ATGACCTC,0.0149 ± 0.085
16,CCGTGACA,0.00228 ± 0.054
17,CATGCTTA,0.246 ± 0.045
18,AATGTGAA,0.181 ± 0.089
19,AAGTTGGG,-0.0303 ± 0.066
20,TGCATTAA,0.26 ± 0.051
21,AAGAACAG,0.137 ± 0.033
22,GAACATGC,0.164 ± 0.015
23,AATGTAAT,0.12 ± 0.11
24,GGACGCGA,-0.0617 ± 0.22
25,GCATATGA,0.138 ± 0.034

row,Sequence,PBM 8-mer E-score
1,ACGCCAAC,-0.125 ± 0.04
2,CCATGTGA,0.308 ± 0.0086
3,CTGTGGAC,0.0601 ± 0.14
4,AATCTGTC,0.0805 ± 0.0072
5,AACACATT,0.13 ± 0.017
6,AACCAAGA,0.113 ± 0.036
7,TAAAGTAA,0.05 ± 0.016
8,ACCCTATC,-0.0509 ± 0.049
9,AAGACACA,0.0963 ± 0.021
10,TGCTACCA,0.081 ± 0.0046
11,TATGACGA,0.0259 ± 0.072
12,ACGCCTTA,-0.0494 ± 0.025
13,CGTATTCC,-0.096 ± 0.036
14,GCACATGC,0.251 ± 0.032
15,AAAAAACA,0.158 ± 0.071
16,CACATGTC,0.186 ± 0.026
17,GACGTGAC,-0.0117 ± 0.088
18,GACGTCGC,-0.091 ± 0.13
19,ATCGCTCC,-0.0658 ± 0.15
20,ATATTCAT,0.218 ± 0.056
21,ACTCCGAT,-0.0923 ± 0.047
22,CTGCTGTA,-0.271 ± 0.066
23,CTCAAACA,0.117 ± 0.014
24,ACACTTAT,0.0681 ± 0.02
25,AAACCAGC,-0.182 ± 0.12

row,Sequence,PBM 8-mer E-score
1,GTATAAGA,0.176 ± 0.037
2,CACACGCA,0.174 ± 0.028
3,AAGGCATG,0.207 ± 0.081
4,CGTATACC,-0.109 ± 0.063
5,GAAAATGA,0.0385 ± 0.12
6,CGCATTAA,-0.00629 ± 0.02
7,AATAATTA,0.237 ± 0.058
8,CCCCCGCC,0.0274 ± 0.11
9,ATGCAACA,0.229 ± 0.099
10,ACGTGGGG,0.164 ± 0.08
11,CCGTGCAC,0.0618 ± 0.097
12,ATAGAAAA,0.134 ± 0.016
13,AATGACAC,0.239 ± 0.013
14,ACACATGC,0.23 ± 0.089
15,TAAAAAAA,0.123 ± 0.0092
16,GTCTAGGA,-0.0888 ± 0.0088
17,CCACCTGG,0.0162 ± 0.071
18,AACGCAGC,-0.1 ± 0.048
19,GTTGTCTA,0.224 ± 0.094
20,GATAGGTA,0.24 ± 0.073
21,ACTACCAT,0.0905 ± 0.098
22,CATAAAAC,0.0726 ± 0.027
23,ACGTGATG,0.281 ± 0.036
24,TTGAAAAA,0.234 ± 0.043
25,CAACAAGA,0.0122 ± 0.26

row,Sequence,PBM 8-mer E-score
1,ATTAGACG,0.136 ± 0.028
2,AGCTCAAA,-0.101 ± 0.07
3,CAGAGCGA,-0.0911 ± 0.044
4,CACATGAC,0.317 ± 0.0056
5,ATTATATA,0.125 ± 0.052
6,AAGCTGGA,-0.0702 ± 0.12
7,AAGAACAT,0.2472 ± 0.0023
8,ACTAGACT,0.0207 ± 0.063
9,ATCCACAA,0.0288 ± 0.05
10,GATCTTAA,0.0118 ± 0.0058
11,CATCATAA,0.168 ± 0.045
12,GTCGAAAC,0.079 ± 0.031
13,GGTGGCAC,-0.131 ± 0.071
14,ACAGGCGA,-0.138 ± 0.092
15,GTGTTAAC,0.0845 ± 0.082
16,AATCACCT,0.115 ± 0.11
17,ATGTTCAC,-0.109 ± 0.027
18,TATATAGA,0.104 ± 0.084
19,CAAGAACA,0.0399 ± 0.038
20,CACGTGGG,0.4865 ± 0.00015
21,ATAACAAG,0.223 ± 0.0096
22,ACTGTCCT,-0.0581 ± 0.038
23,ATCATCAA,-0.0899 ± 0.0026
24,AAAAATGA,0.2619 ± 0.0016
25,CTGCTTTA,0.169 ± 0.061

row,Sequence,PBM 8-mer E-score
1,GACCCGAA,-0.196 ± 0.14
2,ACTACAGT,0.0566 ± 0.059
3,ACATGTAA,0.317 ± 0.0085
4,AACGCAAA,-0.144 ± 0.021
5,CCACATGA,0.24 ± 0.057
6,CTCGATAA,-0.0814 ± 0.087
7,ACGTGGTA,0.347 ± 0.069
8,ATACAAAC,0.212 ± 0.016
9,CCCTTCTA,0.2 ± 0.016
10,ACGCTACA,0.275 ± 0.013
11,GCACATCC,-0.00788 ± 0.08
12,ACAGCAGA,-0.0839 ± 0.019
13,CAGTGAGC,-0.263 ± 0.02
14,ACGTAAAT,0.0493 ± 0.0072
15,ACGGCGGC,-0.238 ± 0.059
16,CTACTAAG,-0.104 ± 0.13
17,GTCTGGCA,-0.0283 ± 0.1
18,GAAAACGA,0.0526 ± 0.057
19,TAAACAGA,0.128 ± 0.15
20,CGCGTGTC,0.232 ± 0.011
21,CAAGCTCA,-0.35 ± 0.017
22,AGAGGCTC,-0.129 ± 0.083

# Source: the supplement of paper PMC12636033
